The source of these data is PubChem BioAssay (EPA / NIEHS).

SMILES strings stand for the structures. Records with an inconclusive call do not appear. Where a structure was tested more than once in an assay, its records may differ in their call. Calls of active or inactive are those of the source. How the source made its calls: active means hit-call score of the fitted dose curve at least 0.9, where 1 is the maximum; inconclusive means response in the unintended direction; inactive means score below 0.9.

Read-out in the assay: xenobiotic metabolism (CYP1A2), CYP1A2 (gene 1544)
As to the kind of experiment: CLD_CYP1A2_48hr: CellzDirect (CLD) Gene Expression Assay for xenobiotic metabolism (CYP1A2) at 48 hours (AID 2283703). The protocol: CLD_48hr is a cell-based, multiplexed-readout assay that uses hepatocyte, a human liver primary cell, with measurements taken at 48 hours after chemical dosing in a 96-well plate.CLD_CYP1A2_48hr is one of 16 assay component(s) measured or calculated from the CLD_48hr assay. It is designed to make measurements of mRNA induction, a form of inducible reporter, as detected with chemiluminescence signals by Quantitative Nuclease Protection Assay (qNPA) technology.Data from the assay component CLD_CYP1A2_48hr was analyzed at the endpoint, CLD_CYP1A2_48hr, in the positive analysis fitting direction relative to DMSO as the negative control and baseline of activity. Using a type of inducible reporter, gain-of-signal activity can be used to understand changes in the reporter gene as they relate to the gene CYP1A2. Furthermore, this assay endpoint can be referred to as a primary readout. To generalize the intended target to other relatable targets, this assay endpoint is annotated to the cyp intended target family, where subfamily is xenobiotic metabolism.
Human hepatocyte cultures were treated daily for two consecutive days with fresh dosing solutions containing appropriate concentrations of the 320 ToxCast chemicals (chemical identities were blinded to CellzDirect and other ToxCast collaborators), vehicle control (0.2% DMSO), and positive control inducers as summarized in Table 1. Due to the large number of treatment groups and chemicals examined, the ToxCast chemicals were divided into two groups (spanning two independent cultures of hepatocytes from separate donor preparations (Hu778: ToxCast plates 1 and 2; Hu776: ToxCast plates 3 and 4). Each preparation of human hepatocyte cultures was treated with respective vehicle control, medium only control, set of six positive controls/reference chemicals for the five hepatic receptor pathways, and a subset of eight of the ToxCast chemicals (indoxacarb, pyrithiobac-sodium, norflurazon, cyhalofop-butyl, methomyl, thiram, acetochlor, and propiconazole). These replicate data, coupled with internal replicates designed within the blinded ToxCast chemical library, provided additional data to evaluate interindividual differences between hepatocyte preparations and their potential impact on chemical profiles.Cell morphology and integrity were evaluated using phase-contrast microscopy as an indicator of hepatocyte cell health (Tyson & Green, 1987). Cultures for each treatment group (i.e., media, vehicle [0.2% DMSO], positive control inducers [multiple concentrations], and the ToxCast chemicals [multiple concentrations]) were observed and cell morphology was assessed relative to vehicle control cultures at each harvest time point (0, 6, 24, or 48 h). […] Images were evaluated at the conclusion of the study to assess changes in cell integrity and account for the effects of chemical exposure on uncharacteristic changes in concentration-dependent gene expression profiles. The results from these determinations of apparent cytotoxicity were annotated (yes/no) alongside the corresponding qNPA data for reference.At the conclusion of each treatment period, hepatocyte cultures (96-well) were washed with 1 volume of HBSS, lysed by addition of 25 ul ArrayPlate lysis buffer (HTG, Tucson, AZ), and 70 ul/well of Denaturation Oil, denatured by incubation at 95C for 10 min, and frozen at approximately -70C until analysis by nuclease protection assay (qNPA) (Roberts et al., 2007). For qNPA analysis, cell lysates were thawed at 50C for approximately 30 min, qNPA probes were added, and samples were incubated at 95C for 10 min to begin the detection process by denaturing the target RNA, dissociating the duplexes and secondary structure hybridization. At the conclusion of the hybridization period, S1 nuclease reagent was added to each sample to digest all nonprotected nucleotides at 50C for 60-90 min. […]
As for `CCCOC(=O)NCCCN(C)C`, the result was inactive.
Still for that read-out and setting: the result for `CCSC(=O)N(CC(C)C)CC(C)C` reads “inactive”.
Same read-out and setting: next, `COCCO`: “inactive”.
On the same count and under the same terms, next, `CCCCCCC(C)OC(=O)COc1nc(F)c(Cl)c(N)c1Cl` (stereo not given): “inactive”; `CCCCC(CC)COC(=O)c1ccccc1C(=O)O` (stereo not given): “inactive”.
Take `COC(=O)c1c(Cl)nn(C)c1S(=O)(=O)NC(=O)Nc1nc(OC)cc(OC)n1`: the AC50 was 1.13 µM (active).
On the same count and under the same terms, the result for `CCCCC(CC)CN1C(=O)C2C3C=CC(C3)C2C1=O` (stereo not given) reads 12.6 µM (active).
On the same count and under the same terms, next, `CN(C)C(=O)Nc1ccc(Cl)c(Cl)c1`: 11.9 µM (active).
Consider `CCCOC(=O)c1ccc(C(=O)OCCC)nc1`, for which the compound was classed as inactive.
On to `CCOC(=O)NCCOc1ccc(Oc2ccccc2)cc1`, for which the outcome was inactive.
Take `CCCN(CCC)C(=O)SCC`: the result was inactive and the AC50 was 6.32 µM (active).
`CCNc1nc(N)nc(Cl)n1`: the concentration at half-maximal activity (AC50) is 3.97 µM (active).
Regarding `c1ccc2[nH]c(-c3cscn3)nc2c1`, the half-maximal activity concentration (AC50) is 1.36 µM (active).
`CSC(=O)c1cccc2nnsc12`: the half-maximal activity concentration (AC50) is 9.55 µM (active).
Turning to `C#CCOC(=O)[C@@H](C)Oc1ccc(Oc2ncc(Cl)cc2F)cc1`, the outcome was inactive.
With `CC1(C)C(C=C(Cl)Cl)C1C(=O)OCc1cccc(Oc2ccccc2)c1` (stereo not given), the concentration at half-maximal activity (AC50) is 9.51 µM (active).
Take `CCC(O)=C1C(=O)CC(C(=O)O)CC1=O` (stereo not given): the compound was called inactive.
For `CCOC(=O)C(C)Oc1ccc(Oc2nc3ccc(Cl)cc3o2)cc1` (stereo not given), the compound was called inactive.
Same read-out and setting: the result for `CCN(CC)C(=O)c1cccc(C)c1` reads “inactive”.
As for `COC(=O)c1ccc(I)cc1S(=O)(=O)NC(=O)Nc1nc(C)nc(OC)n1`, the AC50 was 20 µM (active).
Turning to `CCC(C)OC(=O)N1CCCCC1CCO` (stereo not given), the compound was called inactive.
Turning to `COC(=O)c1cccc(C)c1S(=O)(=O)NC(=O)Nc1nc(OCC(F)(F)F)nc(N(C)C)n1`, the concentration at half-maximal activity (AC50) is 5.82 µM (active).
Regarding `O=C(O)C1(C(=O)Nc2ccc(Cl)cc2Cl)CC1`, the compound was called inactive.
For the compound `COC(=O)c1ccccc1S(=O)(=O)NC(=O)Nc1nc(OC(F)F)cc(OC(F)F)n1`, the concentration at half-maximal activity (AC50) was 11 µM (active).
For the compound `CCCCOCCOCCOCc1cc2c(cc1CCC)OCO2`, the AC50 was 5.82 µM (active).
On the same count and under the same terms, the result for `O=C(Nc1ccc([N+](=O)[O-])cc1Cl)c1cc(Cl)ccc1O` reads 0.549 µM (active).
As for `COC(=O)CSc1cc(N=c2sc(=O)n3n2CCCC3)c(F)cc1Cl`, the outcome was inactive.
For `CCOC(=O)[C@H](C)Oc1ccc(Oc2nc3ccc(Cl)cc3o2)cc1`, the AC50 is 20 µM (active).
Take `COC(=O)c1ccc(CNS(C)(=O)=O)cc1S(=O)(=O)NC(=O)Nc1nc(OC)cc(OC)n1`: the compound was called inactive.
Still for that read-out and setting: next, `CCCCOC(=O)[C@@H](C)Oc1ccc(Oc2ccc(C(F)(F)F)cn2)cc1`: “inactive”.
Still for that read-out and setting: the result for `CCOC(=O)C(C)Oc1ccc(Oc2cnc3cc(Cl)ccc3n2)cc1` (stereo not given) reads “inactive”.
For the compound `CC(C)(C)[C@@H](O)[C@@H](Cc1ccc(Cl)cc1)n1cncn1`, the half-maximal activity concentration (AC50) is 3.97 µM (active).
Turning to `CCOC(=O)COc1cc(-n2ncc(C(F)(F)F)c(C)c2=O)c(F)cc1Cl`, the compound was classed as inactive.
Same read-out and setting: next, `COc1c(Cl)ccc(Cl)c1C(=O)O`: “inactive”; `CCCCCOC(=O)COc1cc(N2C(=O)C3=C(CCCC3)C2=O)c(F)cc1Cl`: “inactive”.
For `CCN(Cc1c(F)cccc1Cl)c1c([N+](=O)[O-])cc(C(F)(F)F)cc1[N+](=O)[O-]`, the AC50 is 0.565 µM (active).
On the same count and under the same terms, the result for `c1ccc(Nc2ccccc2)cc1` reads 4.82 µM (active); that for `N#CSCSc1nc2ccccc2s1`, 2.82 µM (active).
Still for that read-out and setting: the result for `CCCN(CCC)c1c([N+](=O)[O-])cc(C(F)(F)F)c(N)c1[N+](=O)[O-]` reads 2.63 µM (active).
